The record followed here is PubChem BioAssay (Tox21).

The structures appear in SMILES notation. A number with no mark means an inactive call. Inconclusive results are not listed. Calls of active or inactive are those of the source. Unless noted, calls follow the shape of the full dose curve.

The nature of assay [1]: Nuclear factor erythroid 2-related factor 2/antioxidant responsive element (Nrf2/ARE) small molecule agonists: qHTS cell viability counter screen in human keratinocytes (AID 1919968; active = well fitted curve in the direction sought with a large enough effect in the repeat runs; an effect the other way counts as inactive or inconclusive; also: nearly all actives have a fitted effect of over 55% in size). In short, it runs like this: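 In human HaCaT keratinocytes stably expressing an ARE-driven luciferase, compound exposure lasted 23 h at 37 C under 5% CO2. Viable cells are quantified with a protease-based fluorogenic reagent (CellTiter-Fluor) read 1 h after addition.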
A general note: In qHTS, concentration-response curves come from the screen itself.

A short description of assay [2]: Nuclear factor erythroid 2-related factor 2/antioxidant responsive element (Nrf2/ARE) small molecule agonists: luciferase reporter gene qHTS assay in human keratinocytes (AID 1919969). Also: nearly all actives have a fitted effect of over 35% in size. Also: potency is read from the fitted curve at half-maximal effect. A general note: In a reporter assay the amount or activity of a reporter protein is the signal.
Assay [3] has as its target KiSS-1 receptor (Homo sapiens) (UniProt Q969F8). Nature of the assay: Human kisspeptin (KISS1R) small molecule agonists, calcium flux assay in KISS1R-HEK293 cells (AID 1920064; active = well fitted curve in the direction sought with a large enough effect in the repeat runs; an effect the other way counts as inactive or inconclusive). In short, it runs like this: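 Concentration-response testing used 15 concentrations in triplicate on human KISS1R-expressing HEK293 cells. Calcium-dependent fluorescence (Ex/Em 480/540) was followed kinetically for 3 min after compound transfer.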
In general terms: A change in cytosolic calcium serves as a functional read-out for many receptors and channels.

Assay [4] in a line: G protein-coupled receptor (GPCR) small molecule agonists, calcium flux assay: HEK293 wild type cell line counter screen (AID 1920065). In short, it runs like this:
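Fluorescence intensity signals activation. After overnight (18 h) culture and a 1 h calcium dye load at 37 C, compounds are added by pin tool and the plate read at 480/540 nm for 3 min in 1 s steps.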

The nature of assay [5]: p53 small molecule agonists, cell-based qHTS assay with human liver microsomes (AID 1963577).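 Also: p53 response element beta-lactamase reporter cells with liver microsomes plus NADPH.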 The gist of the method: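 16 h, 37 C exposure of p53RE-bla cells to compounds with human liver microsomes and NADPH (0.5 mg/mL final each); detection via LiveBLAzer mixture, 2 h dark at room temperature.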
A short description of assay [6]: p53 small molecule agonists, cell-based qHTS assay with rat liver microsomes (AID 1963578). The gist of the method: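 With rat liver microsomes and NADPH present (0.5 mg/mL final each), p53RE-bla cells are treated with compound for 16 h at 37 C. LiveBLAzer detection mixture is then applied for 2 h at room temperature in the dark.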
A short description of assay [7]: p53 small molecule agonists, cell-based qHTS assay with human liver microsomes: qHTS cell viability counter screen (AID 1963579). Also: nearly all actives have a fitted effect of over 45% in size. The gist of the method:
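In this multiplexed counter screen, the reporter plates were subsequently treated with CellTiter-Glo so that cell viability, reflected by luminescence, could be recorded for p53RE-bla cells dosed 16 h with compounds under microsomal activation (HLM and NADPH).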

The nature of assay [8]: p53 small molecule agonists, cell-based qHTS assay with rat liver microsomes: qHTS cell viability counter screen (AID 1963580). Also: nearly all actives have a fitted effect of over 45% in size. In short, it runs like this:
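Counter screen for cytotoxicity under metabolic activation: rat liver microsomes and NADPH, 0.5 mg/mL final each, added with compounds to p53RE-bla HCT-116 cells; 16 h at 37 C, then ATP luminescence read.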

Assay [9] is described as follows: p53 small molecule agonists, cell-based qHTS assay: qHTS cell viability counter screen (AID 1963581). Also: nearly all actives have a fitted effect of over 45% in size. The gist of the method:
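Luminescence from CellTiter-Glo, reflecting ATP content, serves as the cytotoxicity measure; it is taken after the 2 h reporter substrate step in HCT-116 p53RE-bla cells dosed for 16 h at 37 C.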

Assay [10] is described as follows: p53 small molecule agonists, cell-based qHTS assay (AID 1963582; active = well fitted activation curve with a large enough effect in the signal ratio in the repeat runs, not every such curve was filed as active; the % refers to the signal ratio). In short, it runs like this:
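After plating, p53RE-bla cells sat 5 h in the incubator; compounds or DMSO vehicle were pinned in; a 16 h incubation at 37 C followed; FRET substrate was added and, 2 h later at RT, fluorescence was measured.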

In assay [11] the target is 5-hydroxytryptamine receptor 2A (Homo sapiens) (UniProt P28223). The assay is described as follows: 5-hydroxytryptamine receptor 2A (HTR2A) small molecule agonists, cell-based qHTS assay (AID 1963587). Also: nearly all actives have a fitted effect of over 30% in size. In short, it runs like this:
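HTR2A-CHO cells, plated 18 h at 37 C/5% CO2, dye-loaded 1 h at 37 C; compounds in DMSO added by pin tool (agonist mode). Intracellular calcium flux read as kinetic fluorescence on FDSS over 2 min at 1 s intervals.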

Assay [12] addresses Muscarinic acetylcholine receptor M1 (Homo sapiens) (UniProt P11229). The assay is described as follows: Cholinergic receptor muscarinic 1 (CHRM1) small molecule antagonists, cell-based qHTS assay (AID 1963588). Also: nearly all actives have a fitted effect of over 40% in size. In short, it runs like this: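 Compounds were tested at 15 concentrations in three independent runs. Dye-loaded CHRM1-CHO cells were exposed 5 min at room temperature before stimulation by acetylcholine added at 50nM. Intracellular calcium was read kinetically on FDSS for 3 min.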

Assay [13] has the same target. The assay is described as follows: Cholinergic receptor muscarinic 1 (CHRM1) small molecule agonists, cell-based qHTS assay (AID 1963589). Also: nearly all actives have a fitted effect of over 35% in size. In short, it runs like this: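 Fluorescent calcium dye reports M1 activation in stably transfected CHO cells. Compounds, 15 concentrations, added after 1 h dye loading at 37 C; kinetic reading at 1 sec intervals.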
A short description of assay [14]: cAMP Responsive Elements (CRE) small molecule agonists, cell-based qHTS assay (AID 1963590). In short, it runs like this: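 Compound exposure lasted 3 h at 37 C/5% CO2 in CRE-bla HEK 293T cells grown in assay medium with 10% dialyzed FBS and 25 mM HEPES. Reporter signal came from LiveBLAzer B/G FRET substrate, 2 h, room temperature.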
A short description of assay [15]: cAMP Responsive Elements (CRE) small molecule antagonists, cell-based qHTS assay (AID 1963591; active = well fitted inhibition curve with a large enough effect in the signal ratio in the repeat runs, not every such curve was filed as active; the % refers to the signal ratio). In short, it runs like this:
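Stimulation used NKH477 at a final 0.25 uM for 3 h in compound-treated CRE-bla HEK293T cells, seeded 18 h beforehand. Reporter activity was measured with LiveBLAzer B/G FRET substrate after 2 h at room temperature.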

Assay [16] concerns the target Beta-2 adrenergic receptor (Homo sapiens) (UniProt P07550). The assay is described as follows: Adrenergic beta2 receptor (ADRB2) small molecule antagonists, cell-based qHTS assay (AID 1963592). Also: series mostly up to about 92 µM; nearly all actives have a fitted effect of over 50% in size. In short, it runs like this:
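Assay format: CHO-ADRB2 cells, 18-20hr seeding at 37C/5% CO2, then compound plus 1nM isoproterenol agonist mix for 0.5hr RT. Homogeneous time-resolved fluorescence cAMP detection after 1hr, expressed as 665/615 nm ratio.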

The target in assay [17] is D(2) dopamine receptor (Homo sapiens) (UniProt P14416). The assay is described as follows: Dopamine D2 receptor (DRD2) small molecule agonists, cell-based qHTS assay (AID 1963594). Also: nearly all actives have a fitted effect of over 35% in size. In short, it runs like this: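 HEK293 cells stably expressing DRD2 were cultured 24 h at 37 C, then given Ro20-1724 (0.1 mM final) and compounds for 10 min at room temperature. NKH477 (200nM) was then added for 30 min. cAMP was read by HTRF.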
Chain of D(2) dopamine receptor (Homo sapiens) (P14416 whole entry, looked up): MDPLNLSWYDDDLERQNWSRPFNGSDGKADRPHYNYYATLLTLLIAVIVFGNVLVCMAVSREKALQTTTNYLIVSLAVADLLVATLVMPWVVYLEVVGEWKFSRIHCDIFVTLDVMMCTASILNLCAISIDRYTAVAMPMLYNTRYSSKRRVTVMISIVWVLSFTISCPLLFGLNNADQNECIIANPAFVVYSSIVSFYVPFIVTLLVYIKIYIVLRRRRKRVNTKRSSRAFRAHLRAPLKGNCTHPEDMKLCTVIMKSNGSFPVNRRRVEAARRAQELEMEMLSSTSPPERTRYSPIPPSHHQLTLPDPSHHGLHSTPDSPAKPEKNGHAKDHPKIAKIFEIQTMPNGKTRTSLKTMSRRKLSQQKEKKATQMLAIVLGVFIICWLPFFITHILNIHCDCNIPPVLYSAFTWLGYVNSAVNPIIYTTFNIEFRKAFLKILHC

Assay [18] has the same target. Nature of the assay: Dopamine D2 receptor (DRD2) small molecule antagonists, cell-based qHTS assay (AID 1963595; active = well fitted inhibition curve with a large enough effect in the signal ratio in the repeat runs, with a control signal flat; the % refers to the signal ratio; also: potency is read from the fitted curve at half-maximal effect). In short, it runs like this: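 Antagonist mode in DRD2-HEK293 cells: after compound addition with 0.1 mM Ro20-1724, cells received quinpirole (12 nM) and NKH477 (200 nM) for 30 min at room temperature; HTRF cAMP read after 1 h detection.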
In assay [19] the target is 5-hydroxytryptamine receptor 2A (Homo sapiens) (UniProt P28223). The assay is described as follows: 5-hydroxytryptamine receptor 2A (HTR2A) small molecule antagonists, cell-based qHTS assay (AID 1963586). Also: nearly all actives have a fitted effect of over 45% in size. Also: potency is read from the fitted curve at half-maximal effect. The gist of the method: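 CHO cells stably expressing human HTR2A were plated for 18 h at 37 C, then loaded with calcium dye for 1 h. Compounds were preincubated 5 min at room temperature before DOI (4 nM solution) was added. Kinetic fluorescence was read for 3 min.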
Chain of 5-hydroxytryptamine receptor 2A (Homo sapiens) (P28223 whole entry, looked up): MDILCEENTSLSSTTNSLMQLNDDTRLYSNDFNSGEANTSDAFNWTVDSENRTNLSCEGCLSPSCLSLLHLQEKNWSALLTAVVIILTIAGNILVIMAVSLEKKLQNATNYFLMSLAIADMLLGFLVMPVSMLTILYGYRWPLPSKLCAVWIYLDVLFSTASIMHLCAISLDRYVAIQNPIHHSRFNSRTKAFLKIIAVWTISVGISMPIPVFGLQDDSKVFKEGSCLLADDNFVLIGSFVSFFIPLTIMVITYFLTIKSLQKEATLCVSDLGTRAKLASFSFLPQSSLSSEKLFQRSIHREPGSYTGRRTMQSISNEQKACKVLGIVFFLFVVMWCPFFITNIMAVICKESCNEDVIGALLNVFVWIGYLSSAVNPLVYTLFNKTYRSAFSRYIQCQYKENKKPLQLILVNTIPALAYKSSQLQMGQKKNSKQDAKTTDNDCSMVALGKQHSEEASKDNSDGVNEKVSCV

For assay [20], the target named is Beta-2 adrenergic receptor (Homo sapiens) (UniProt P07550). The assay is described as follows: Adrenergic beta2 receptor (ADRB2) small molecule agonists, cell-based qHTS assay (AID 1963593). Also: potency is read from the fitted curve at half-maximal effect.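 As to activation: CHO cells stably overexpressing human ADRB2.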 In short, it runs like this: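 CHO cells stably over-expressing ADRB2 were plated overnight at 37C, then dosed with compounds plus a stimulation mix containing 100uM IBMX and 25uM Ro-20-1724 for 0.5hr at room temperature. cAMP was measured by HTRF competition, 1hr.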
Chain of Beta-2 adrenergic receptor (Homo sapiens) (P07550 whole entry, looked up): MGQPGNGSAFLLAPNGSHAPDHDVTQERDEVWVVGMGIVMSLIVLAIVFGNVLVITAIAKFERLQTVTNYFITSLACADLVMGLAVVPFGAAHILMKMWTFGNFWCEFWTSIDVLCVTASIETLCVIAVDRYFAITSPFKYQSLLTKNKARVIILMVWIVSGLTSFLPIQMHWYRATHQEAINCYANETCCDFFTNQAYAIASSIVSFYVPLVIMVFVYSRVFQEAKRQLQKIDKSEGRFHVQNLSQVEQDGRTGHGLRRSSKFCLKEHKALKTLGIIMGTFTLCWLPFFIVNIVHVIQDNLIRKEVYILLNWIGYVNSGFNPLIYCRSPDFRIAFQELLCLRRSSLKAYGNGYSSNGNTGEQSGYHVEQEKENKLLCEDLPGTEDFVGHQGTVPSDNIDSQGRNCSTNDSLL

Chain of Muscarinic acetylcholine receptor M1 (Homo sapiens) (P11229 whole entry, looked up): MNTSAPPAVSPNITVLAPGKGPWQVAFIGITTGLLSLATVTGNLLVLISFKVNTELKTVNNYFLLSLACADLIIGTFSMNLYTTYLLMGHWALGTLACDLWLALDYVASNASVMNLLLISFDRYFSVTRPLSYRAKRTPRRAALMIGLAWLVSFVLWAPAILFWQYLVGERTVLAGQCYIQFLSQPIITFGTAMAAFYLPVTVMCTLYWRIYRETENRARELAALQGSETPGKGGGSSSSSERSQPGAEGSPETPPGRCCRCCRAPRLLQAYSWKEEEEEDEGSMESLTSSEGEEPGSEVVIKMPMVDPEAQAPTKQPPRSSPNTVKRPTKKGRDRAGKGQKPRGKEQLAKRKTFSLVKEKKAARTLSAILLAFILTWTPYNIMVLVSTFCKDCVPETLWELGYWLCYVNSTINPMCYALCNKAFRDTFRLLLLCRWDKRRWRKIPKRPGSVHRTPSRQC
Chain of KiSS-1 receptor (Homo sapiens) (Q969F8 whole entry, looked up): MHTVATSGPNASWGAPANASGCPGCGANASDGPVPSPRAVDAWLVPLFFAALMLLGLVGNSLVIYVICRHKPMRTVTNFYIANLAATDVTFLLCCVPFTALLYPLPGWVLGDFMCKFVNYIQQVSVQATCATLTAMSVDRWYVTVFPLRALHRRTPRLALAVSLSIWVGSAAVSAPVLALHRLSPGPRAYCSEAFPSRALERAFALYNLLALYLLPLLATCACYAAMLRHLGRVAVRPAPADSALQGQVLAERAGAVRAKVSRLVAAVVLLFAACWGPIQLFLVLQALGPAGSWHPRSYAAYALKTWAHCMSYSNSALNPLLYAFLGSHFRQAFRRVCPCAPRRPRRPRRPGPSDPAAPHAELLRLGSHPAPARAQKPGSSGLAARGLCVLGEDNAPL

As for `O=C(O)CP(=O)(O)O`, the Potency entry in assay [1], in assay [2], in assay [5], in assay [6], in [7] and in [8] was “inactive” each time. Moreover, the Potency entry in assay [9], in assay [10], in assay [11], in [12], in [13] and in assay [14] was “inactive” throughout. Moreover, the Potency entry in assay [15], in assay [16], in [17] and in assay [18] was “inactive” in each case. Also, the result in [3] and in assay [4] was inactive.
Regarding `CCCCCCn1c(=O)c2c(ncn2C)n(C)c1=O`, the Potency entry in assay [1], in assay [2], in assay [5], in assay [6], in [7] and in [8] was “inactive” in each case. The Potency result in assay [9], in [10], in assay [19], in assay [11], in assay [12] and in [14] was “inactive” in each case. The Potency entry in [15], in assay [16], in assay [17] and in assay [18] was “inactive” in each case. The outcome in assay [3] and in assay [4] was inactive.
Take `CC[C@H](NC(C)C)[C@H](O)c1ccc(O)c2[nH]c(=O)ccc12`: the Potency entry in [1], in [2], in assay [5], in assay [6], in assay [7] and in assay [8] was “inactive” each time. The Potency entry in assay [9], in [10], in [19], in [11], in assay [12] and in [13] was “inactive” in each case. Moreover, the Potency entry in [17] was “inactive”. Also, the outcome in assay [3] and in [4] was inactive. For the same molecule, the Potency in [20] was 1.7 nM (active); in assay [18], 94.4 nM (active).
Regarding `COc1ccccc1Oc1c(NS(=O)(=O)c2ccc(C(C)(C)C)cc2)nc(-c2ncccn2)nc1OCCO`, the Potency entry in assay [1], in assay [5], in assay [6], in assay [7], in assay [8] and in assay [9] was “inactive” throughout. For the same molecule, the Potency entry in assay [10], in assay [19], in assay [11], in assay [12], in assay [15] and in assay [16] was “inactive” each time. Moreover, the Potency entry in [20], in [17] and in assay [18] was “inactive” in each case. Moreover, in [2], the Potency is 33500 nM (active). Moreover, the outcome in assay [3] and in assay [4] was inactive.
Take `O=C(O)c1snc(Cl)c1Cl`: the Potency entry in assay [1], in assay [5], in assay [6], in [7], in assay [8] and in assay [9] was “inactive” throughout. In addition, the Potency result in assay [10], in [19], in assay [11], in assay [13], in assay [14] and in assay [15] was “inactive” in each case. Also, the Potency entry in [16], in [17] and in assay [18] was “inactive” throughout. In addition, in [2], the Potency was 68600 nM (active). The outcome in assay [3] and in [4] was inactive.
Take `CCOC(=N)CC(=O)OCC`: the Potency result in [1], in assay [2], in assay [5], in assay [6], in [7] and in assay [8] was “inactive” throughout. Moreover, the Potency result in assay [9], in assay [19], in [11], in [12], in assay [14] and in [15] was “inactive” each time. Also, the Potency result in assay [16], in [17] and in [18] was “inactive” throughout. The outcome in assay [3] and in [4] was inactive.
As to `CC(C)C[C@@H]1[C@H](c2ccccc2)OC(=O)N1CCCN1CCCCCC1`, the Potency entry in [1], in assay [2], in assay [5], in assay [6], in assay [7] and in [8] was “inactive” in each case. The Potency entry in assay [9], in [10], in [11], in assay [12], in assay [13] and in assay [15] was “inactive” throughout. The Potency entry in [16], in assay [17] and in assay [18] was “inactive” throughout. The outcome in [3] and in assay [4] was inactive. Moreover, the Potency in [19] is 2590 nM (active).
